High-throughput results from PubChem BioAssay.
A selection: hits, their analogues and other compounds. The true share with any hit is near 2.9%.
BioA inh: inhibitors of Mycobacterium tuberculosis BioA enzyme. purified M. tuberculosis BioA enzyme, plate reader. inhibition, % at 9.99 µM. actives 0.096% (n = 360,000). AID 602481; in the data active means inhibition above about 40%
Mtb hypoxia inh: reduces hypoxia-regulated biosensor signal in M. tuberculosis. M. tuberculosis hypoxia-regulated fluorescent reporter, fluorescence. fluorescence inhibition, % (no concentration beside the values). actives 0.1% (n = 300,000). AID 1159583; in the data active means fluorescence inhibition mostly above about 23%, no sharp cut-off; inactive means mostly below about 17%
FBA Mtb inh: inhibitors of M. tuberculosis fructose-bisphosphate aldolase | P9WQA3 | purified M. tuberculosis FBA, fluorescence read-out | inhibition, % at 1 µM | actives 2.3% (n = 360,000) | AID 588726; in the data active means inhibition above about 27%;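 further: 0% = vehicle and 100% = reference inhibitor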
Target sequence (P9WQA3 whole entry, looked up): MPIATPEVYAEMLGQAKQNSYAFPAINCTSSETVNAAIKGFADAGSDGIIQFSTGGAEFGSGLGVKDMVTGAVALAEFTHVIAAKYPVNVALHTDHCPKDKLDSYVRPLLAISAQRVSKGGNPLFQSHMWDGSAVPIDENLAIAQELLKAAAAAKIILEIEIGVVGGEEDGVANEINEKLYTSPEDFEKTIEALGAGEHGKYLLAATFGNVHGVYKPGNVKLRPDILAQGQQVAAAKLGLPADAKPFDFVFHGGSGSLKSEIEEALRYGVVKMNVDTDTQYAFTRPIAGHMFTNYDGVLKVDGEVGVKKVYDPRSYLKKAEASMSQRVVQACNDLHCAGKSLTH
GDH-TPI inh: counter-screen for M. tuberculosis FBA inhibitors: GDH-TPI coupled enzymes; actives 1.2% (n = 360,000); GDH-TPI coupled enzyme counterscreen, NADH absorbance; AID 588335; inhibition, % at 4.8 µM; in the data active means inhibition above about 30%;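 further: 0% = DMSO wells and 100% = wells lacking the enzyme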
FadD28 binding: blocks FadD28 binding to the bisubstrate probe; fluorescence polarization; inhibition, % at 12.5 µM; actives 0.22% (n = 360,000); AID 588549; in the data active means inhibition above about 8.5%, passing the limit was not always enough
* marks the source's active call; other numbers are inactive results; nt = no result shown; + = active, no number.

SMILES | BioA inh | Mtb hypoxia inh | FBA Mtb inh | GDH-TPI inh | FadD28 binding
N#C/C(=C\c1ccc(OCC(N)=O)cc1)C(=O)NC1CC1 | 0.9 | 13.1 | -4.1 | 45.4* | -3.4
CC(=O)NCCNc1nc2cc(-c3ccc(C)cc3)sc2c(=O)n1C | -0.6 | nt | 3.1 | 17.7 | -6.4
O=C(NN=Cc1ccncc1)c1ccc(NC(=O)c2cccc(Cl)c2)cc1 | nt | 4.2 | nt | nt | nt
CC(C)(C)C(=O)Nc1sc(-c2ccccc2)cc1C(=O)O | 0.1 | 6.1 | -1.6 | 22.2 | 2.0
C[C@H](CO)N1C[C@H](C)[C@@H](CN(C)S(C)(=O)=O)Oc2cc(C#CCN(C)C)ccc2S1(=O)=O | -1.1 | nt | nt | nt | nt
Cc1ccc(S(=O)(=O)N(C)C)cc1NC(=O)c1cc(-c2ccco2)nc2ccccc12 | -2.0 | 5.5 | 44.9* | 9.6 | -2.3
C[C@@H]1CCCCO[C@@H](CN(C)Cc2ccc3c(c2)OCO3)[C@H](C)CN([C@@H](C)CO)C(=O)c2cc(NC(=O)c3ccccc3)ccc2O1 | 5.5 | nt | nt | nt | nt
Cc1onc(-c2ccccc2Cl)c1C(=O)Nc1ccc(-c2cn3cccnc3n2)cc1 | nt | -6.9 | + | 30.9* | -5.7
NC(=O)COc1ccc2cc(-c3ccc(F)cc3)c(=O)oc2c1 | -2.6 | 11.8 | + | 17.9 | 0.1
COc1cc(OC)cc(C(=O)/C=C2\Sc3ccccc3N2C)c1 | 4.4 | -1.9 | 2.0 | 11.7 | -0.4
CCOCCCNC(=O)/C(C#N)=C/c1ccc([N+](=O)[O-])o1 | 9.0 | 11.5 | 1.1 | 46.3* | -1.1
C(=N\Nc1ncnc2sc3c(c12)CCC3)/c1ccncc1 | 0.6 | nt | -4.7 | 17.6 | -2.7
COC(=O)CSc1nc2sc3c(c2c(=O)n1-c1ccc(OC)cc1)CCN(C)C3 | 14.0 | 9.2 | 4.5 | 19.7 | -3.7
CCOCCCn1c(=N)c(C(=O)NCc2ccc3c(c2)OCO3)cc2c(=O)n3cccc(C)c3nc21 | 2.1 | 3.4 | 5.7 | 9.6 | -2.5
COc1ccc(C(=O)N/C(=C\c2cccs2)c2nc3ccccc3[nH]2)cc1OC | nt | 4.0 | 3.7 | 49.0* | -0.7
Cc1cccc(NC(=O)c2cc3c(s2)-c2c(C)cccc2OC3)n1 | 1.0 | 13.6 | 13.6 | 22.1 | -1.3
CCOc1cc(C=NNC(=O)c2ccc(C)nc2)ccc1OC(=O)c1ccc(F)cc1 | nt | 3.4 | nt | nt | nt
Nc1ccc(-c2nc3ncccc3o2)c(O)c1 | -2.2 | -0.4 | + | 58.6* | -0.8
Cc1ccc(C)c(NC(=O)CN2C(=O)NC(C)(c3ccc4c(c3)OCCO4)C2=O)c1 (stereo not given) | -0.4 | 33.9* | -1.7 | -2.1 | -3.3
CCOC(=O)c1c(NS(=O)(=O)c2ccc(Br)cc2)sc2c1CCC2 | 2.6 | nt | 1.0 | 6.1 | 11.6*
O=C(CN(Cc1ccccc1)S(=O)(=O)c1ccccc1)NN=Cc1ccc([N+](=O)[O-])cc1 | nt | 9.1 | nt | nt | nt
CC(=O)COc1c(-c2ccco2)oc2ccccc2c1=O | -1.9 | 16.5 | 23.8 | 32.3* | 1.0
COc1ccc(/C=C/C(=O)NC(=S)NNC(=O)c2cccnc2)cc1OC | nt | -4.1 | -2.3 | 38.4* | -2.1
Cc1ccc2c(c1)COc1c3ccc(C(=O)NCCO)cc3nn1-2 | 0.3 | 12.8 | 32.3* | 16.4 | 1.7
Cc1cc2nc(-c3ccc(SCC(=O)Nc4ccc(S(=O)(=O)N5CCCC5)cc4)nc3)[nH]c2cc1C | -1.7 | 4.4 | 21.1 | 38.3* | -0.7
SMILES | BioA inh | Mtb hypoxia inh | FBA Mtb inh | GDH-TPI inh | FadD28 binding
COc1ccc(/C=C2/N=C(SC)NC2=O)cc1OC | nt | 1.0 | -6.1 | 39.9* | -2.8
COc1ccccc1N1C(=O)NC(=O)C(=Cc2ccc3c(c2)Cc2ccccc2-3)C1=O | nt | 9.0 | nt | nt | nt
O=C(NCCc1ccc(Cl)cc1)c1ccc(CNc2c(N3CCOCC3)c(=O)c2=O)cc1 | 0.3 | 42.1* | 1.7 | 6.5 | -2.7
COc1cccc(-c2ccc([C@H]3[C@@H](CO)N4CCCCN(CC5CCOCC5)C[C@H]34)cc2)c1 | 3.1 | nt | nt | nt | nt
CC(C)(O)c1ccccc1CCC(SCC1(CC(=O)O)CC1)c1cccc(C=Cc2ccc3ccc(Cl)cc3n2)c1 (stereo not given) | nt | -9.2 | nt | nt | nt
COc1ccc2cc3cc(C(=O)NCCN4CCN(c5ccccc5F)CC4)oc3nc2c1 | 3.5 | nt | + | 34.3* | -6.2
CN(C)CCCN(Cc1ccccc1)C(=S)Nc1ccc(OC(F)F)cc1 | 0.4 | 18.1 | 141.5* | 7.2 | -0.9
O=C(O)c1ccc(/C=N/NC(=O)c2ccc(NS(=O)(=O)c3cccs3)cc2)cc1 | -5.5 | nt | 2.3 | 73.9* | -4.2
C[C@@H]1CN([C@H](C)CO)C(=O)c2cccc(NS(=O)(=O)c3cn(C)cn3)c2O[C@H]1CN(C)S(=O)(=O)c1cn(C)cn1 | -0.8 | nt | nt | nt | nt
CC=Cc1ccc2n(c1=O)C[C@H]1[C@H](CO)[C@@H](C(=O)NCC3CC3)[C@@H]2N1Cc1cccnc1 (mixture of isomers) | -4.7 | nt | nt | nt | nt
